Measured values from PubChem BioAssay AID447 (National Center for Advancing Translational Sciences (NCATS), 2006).
Out of some 69,000 compounds screened, fewer than 10 were called active. Inconclusive results (about 100%) are left out. How the calls were made is not given here. The list shows a part of the results.

target: UDP-N-acetylglucosamine--peptide N-acetylglucosaminyltransferase 110 kDa subunit (Homo sapiens) (UniProt O15294); experiment: O-Glc NAc Transferase (sOGT); settings: sOGT fluorescence polarization UDP-GlcNAc probe displacement
From the text: NIH Molecular Libraries Screening Centers Network [MLSCN]
NIH Chemical Genomics Center [NCGC]
Suzanne Walker [Harvard Medical School]
OGT is the sole enzyme that mediates the attachment of O-GlcNAc groups to serine and threonine residues in the nucleus and cytoplasm of eukaryotic cells, and no specific inhibitors are known. This type of glycosylation is involved in signal transduction and plays a key role in many essential cellular processes. High O-GlcNAc levels have been correlated to insulin resistance and type 2 diabetes. In addition to elucidating the role of O-GlcNAc in cellular processes, inhibitors of OGT might be useful in studying and perhaps treating type 2 diabetes. Since HTS-amenable direct assay for OGT activity is currently unavailable, a simpler substrate-displacement screen was performed. The signal measured is based on the change in fluorescence polarization of a fluorescein-labeled UDP-GlcNAc upon displacement from its complex with OGT. Recombinant truncated version of the enzyme, sOGT, as well as labeled probe, were made available by Suzanne Walker and Benjamin Gross, Harvard Medical School.
NCGC Assay Protocol Summary:
20 mM phosphate buffer, pH 8.0, 0.01% Tween-20, 500 uM THP (Tris (hydroxypropyl) phosphine).
50 nM/1.5 uM sOGT /100 uM UDP in columns 3 and 4 as negative control (full inhibition of binding, 0 % activity).
50 nM probe/1.5 uM sOGT in columns 1, 2, 5-48. Titration of UDP control (from 40 mM, then 1:2) pin-transferred to column 2. Column 1 is neutral (100% activity).
Three uL of reagents were dispensed to 1536-well Greiner black plates. Compounds and controls (20 nL) were transferred via Kalypsys PinTool. The plates were incubated for 15 min at room temperature, and then read on ViewLux (Perkin-Elmer) High-throughput CCD imager using fluorescein polarization filter set and 45 seconds exposure time. During dispense, reagent bottles were kept submerged into 4 deg C water bath and all liquid lines were covered with aluminum foil to minimize probe and protein degradation.
Keywords: NIH Roadmap, MLSCN, MLI, MLSMR, sOGT, qHTS, NCGC

UDP-N-acetylglucosamine--peptide N-acetylglucosaminyltransferase 110 kDa subunit (Homo sapiens), sequence (O15294 whole entry, looked up): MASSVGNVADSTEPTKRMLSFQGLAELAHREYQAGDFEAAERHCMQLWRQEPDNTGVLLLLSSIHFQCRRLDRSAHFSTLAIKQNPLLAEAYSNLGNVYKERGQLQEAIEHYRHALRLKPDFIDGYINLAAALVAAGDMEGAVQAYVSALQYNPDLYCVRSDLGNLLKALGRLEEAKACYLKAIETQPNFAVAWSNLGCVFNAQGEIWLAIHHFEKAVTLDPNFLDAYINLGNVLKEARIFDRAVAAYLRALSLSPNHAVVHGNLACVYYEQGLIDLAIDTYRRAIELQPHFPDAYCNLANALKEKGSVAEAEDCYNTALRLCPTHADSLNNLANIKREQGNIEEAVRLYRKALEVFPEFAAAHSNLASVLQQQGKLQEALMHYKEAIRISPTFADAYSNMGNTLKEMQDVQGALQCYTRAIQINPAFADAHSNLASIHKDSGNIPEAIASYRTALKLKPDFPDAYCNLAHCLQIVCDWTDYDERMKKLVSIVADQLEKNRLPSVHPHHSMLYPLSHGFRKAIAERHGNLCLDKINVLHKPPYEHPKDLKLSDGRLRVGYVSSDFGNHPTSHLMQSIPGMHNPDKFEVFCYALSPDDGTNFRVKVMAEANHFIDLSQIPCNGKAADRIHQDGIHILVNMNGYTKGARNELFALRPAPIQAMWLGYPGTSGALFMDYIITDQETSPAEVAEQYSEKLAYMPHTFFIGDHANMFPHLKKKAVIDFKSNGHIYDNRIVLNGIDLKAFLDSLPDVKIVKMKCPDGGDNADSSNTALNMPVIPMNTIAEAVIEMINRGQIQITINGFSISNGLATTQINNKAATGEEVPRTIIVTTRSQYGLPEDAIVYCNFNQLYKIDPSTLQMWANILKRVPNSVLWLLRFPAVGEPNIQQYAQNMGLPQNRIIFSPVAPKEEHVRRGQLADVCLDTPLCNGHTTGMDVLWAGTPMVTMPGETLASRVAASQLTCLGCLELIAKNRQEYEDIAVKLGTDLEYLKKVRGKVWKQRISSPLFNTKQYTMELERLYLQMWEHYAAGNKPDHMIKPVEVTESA

Potency, active:
CCCn1c(=O)c(C)cn2nc(N)nc12 31.1 µM, O=C(O)C1=CC(=C(c2ccc(O)c(C(=O)O)c2)c2ccc(O)c(C(=O)O)c2)C=CC1=O 21.8 µM, CCCCCCCCCCCCC/C=C\[C@@H](O)[C@H](CO)NC(C)=O 25.2 µM, Cc1cc(-c2ccc(N=Nc3ccc4c(S(=O)(=O)O)cc(S(=O)(=O)O)c(N)c4c3O)c(C)c2)ccc1N=Nc1ccc2c(S(=O)(=O)O)cc(S(=O)(=O)O)c(N)c2c1O 43.7 µM, Nc1c(S(=O)(=O)O)cc(Nc2ccc(Nc3nc(Cl)nc(Nc4ccc(S(=O)(=O)O)cc4)n3)c(S(=O)(=O)O)c2)c2c1C(=O)c1ccccc1C2=O 22.3 µM
